Assay outcomes: PubChem, National Center for Advancing Translational Sciences (NCATS)
CtBP-E1A blk – qHTS Assay for Inhibitors of the CtBP/E1A Interaction; activity change, % (concentration not given with the values); AlphaScreen GST-E1A/His-CtBP binding, 1536-well; active compounds read low; actives 0.49% (n = 340,000); AID 651724, 2012; CtBP / adenovirus E1A interaction (AlphaScreen); in the data active = activity change below about -65%; inconclusive = mostly about -30% to -63%; also: % is scaled to controls: 0 for no effect and ±100 for the full control effect
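Protein mix (5X: 125 nM each GST-E1A, His-CtBP) was incubated with pinned compound 2 h at 37 deg C in dark, in 50 mM Tris pH 8.0 buffer with 300 mM NaCl. Glutathione donor and nickel acceptor beads followed; AlphaScreen signal read after 1 h.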
BAZ2B block – qHTS Assay for Inhibitors of BAZ2B; Bromodomain adjacent to zinc finger domain protein 2B (Homo sapiens), Q9UIF8; AlphaScreen BAZ2B-H3K14Ac peptide displacement; Potency, µM (highest dose often 114 µM), without a hit: at the highest dose activity change, negative = inhibition, actives largely listed as inhibitors; actives 4.4% (n = 360,000); AID 504333, 2011; also: potency is read from the fitted curve at half-maximal effect; % is scaled to controls: 0 for no effect and ±100 for the full control effect; nearly all actives have a fitted effect of over 60% in size
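BAZ2B (50 nM) with biotin-H3(5-23)K14Ac peptide (50 nM) in PBS pH 7.4, 0.01% Tween-20, preformed 30 min, then compound 30 min at room temperature; top concentration 110uM. AlphaScreen streptavidin donor/nickel chelate acceptor beads (10 ug/mL final), 20 min dark, signal read.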
JMJD2A Tudor – qHTS Assay for Inhibitors of JMJD2A-Tudor Domain. AlphaScreen JMJD2A-Tudor / H3K4me3 peptide binding. Potency, µM (doses to about 114 µM), for inactives: at the highest dose activity change, negative = inhibition, usual class: inhibitors. actives 4.4% (n = 390,000). AID 504339, 2011; also: potency is read from the fitted curve at half-maximal effect; % is scaled to controls: 0 for no effect and ±100 for the full control effect; nearly all actives have a fitted effect of over 50% in size
Six1-Eya2 blk – qHTS Assay for Inhibitors of the Six1/Eya2 Interaction; Homeobox protein SIX1 (Homo sapiens) + Protein phosphatase EYA2 (Homo sapiens), …; AlphaScreen GST-Six1/His-Eya2 binding, biochemical; active compounds read low; activity change, % (concentration not given with the values); actives 0.56% (n = 360,000); in the data active = activity change below about -65%; inconclusive = mostly about -30% to -63%; also: % is scaled to controls: 0 for no effect and ±100 for the full control effect
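Six1/Eya2 binding was read as AlphaScreen signal after compounds were pinned into GST-Six1 plus His-tagged Eya2 (5X stock 250/500 nM) in pH 8.0 Tris/NaCl/TCEP buffer, beads added, then incubated 1 h, 37 C, dark.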
HP1b binding inh – HTS for Inhibitors of HP1-beta Chromodomain Interactions with Methylated Histone Tails | AlphaScreen HP1-beta / biotin-H3K9me3 peptide binding | Potency, µM (series often up to 114 µM), for the others: top-dose activity change, negative = inhibition, usual class: inhibitors | Chromobox protein homolog 1 (Homo sapiens), P83916 | actives 0.56% (n = 390,000); also: potency is read from the fitted curve at half-maximal effect; nearly all actives have a fitted effect of over 70% in size
Target sequence (P83916 whole entry, looked up): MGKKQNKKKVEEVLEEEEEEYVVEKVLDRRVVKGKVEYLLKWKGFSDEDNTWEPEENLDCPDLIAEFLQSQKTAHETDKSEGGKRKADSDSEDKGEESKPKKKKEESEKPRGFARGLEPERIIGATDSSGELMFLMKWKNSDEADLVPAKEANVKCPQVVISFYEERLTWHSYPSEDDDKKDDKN
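Compound inhibition of the preformed complex between 50 nM HP1-beta and 50 nM biotinylated H3K9me3 peptide was read by AlphaScreen. Buffer was PBS pH 7.4 with 0.01% Tween-20. Incubations ran 30 min at room temperature, with 10 ug/mL donor/acceptor beads.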
G9a block – qHTS Assay for Inhibitors of Histone Lysine Methyltransferase G9a | Histone-lysine N-methyltransferase EHMT2 (Homo sapiens), Q96KQ7 | G9a H3K9 monomethylation, AlphaScreen, 2 h | Potency, µM (top dose mostly 102 µM), for the others: at the highest dose activity, negative = inhibition, most hits filed as inhibitors | actives 8.8% (n = 350,000); also: potency is read from the fitted curve at half-maximal effect; % is scaled to controls: 0 for no effect and ±100 for the full control effect; nearly all actives have a fitted effect of over 75% in size
Target sequence (Q96KQ7 913-1193 limits assumed): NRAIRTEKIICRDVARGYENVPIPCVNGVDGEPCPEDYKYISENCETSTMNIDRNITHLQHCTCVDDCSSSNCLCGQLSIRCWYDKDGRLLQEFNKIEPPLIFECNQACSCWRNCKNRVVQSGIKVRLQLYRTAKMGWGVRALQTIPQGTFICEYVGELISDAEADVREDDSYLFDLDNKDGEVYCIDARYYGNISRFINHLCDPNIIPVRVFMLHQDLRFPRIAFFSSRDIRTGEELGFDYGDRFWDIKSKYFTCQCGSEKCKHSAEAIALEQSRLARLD
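Chemiluminescent proximity detection of H3K9 monomethylation, read after 10 min bead incubation in the dark. Reaction: 20 nM G9a, 500 nM biotin-H3K9 peptide, 20 uM SAM cofactor, 2 h, room temperature, following 15 min enzyme-compound preincubation.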
* hit, by the source's call; ? = inconclusive; · = no result shown; ! = a repeat was not active; [ ] = another dose, or the depositor's remark. Compounds with a hit are over-represented: about 10% of the library has one in this group of screens. Unless noted, calls follow the shape of the dose curve; as a rule, active = well fitted inhibition curve with a large enough effect; inconclusive = small, poorly fitted or top-dose-only effect; inactive = no such curve, though single readings can be large or run the other way.

SMILES	CtBP-E1A blk	BAZ2B block	JMJD2A Tudor	Six1-Eya2 blk	HP1b binding inh	G9a block
CSCc1nnc(NC(=O)c2ccc(S(=O)(=O)N(C)C)cc2)o1	-24	-2%	20µM*	-11	14%	1%
CC(C)CN(C(=O)CCCc1nc2ccccc2c(=O)[nH]1)c1c(N)n(Cc2ccccc2)c(=O)[nH]c1=O	1	13%	-10%	8	17%	40µM*
COc1cc(/C=C2\C(=O)ON=C2c2ccccc2)cc(OC)c1OC	2	?	-22%	-2	21%	?
Cc1ccc(C)c(NC(=S)Nc2cccc3cnccc23)c1	-6	-36%	-16%	-7	-2%	22µM*
Cc1nn(C)c(C)c1CS(=O)(=O)c1ccccc1	-4	-6%	-11%	10	35%	50µM*
O=[N+]([O-])c1ccc(N/N=C/c2c[nH]c3ccccc23)c(S(=O)(=O)Nc2ccc(Cl)cc2)c1	-2	45µM*	28µM*	1	?	?
O=C(CCc1c[nH]c2ccccc12)OCc1cccc([N+](=O)[O-])c1	-2	?	?	-6	?	40µM*
CSc1ncccc1C(=O)NCC(=O)Nc1ccc(F)c(F)c1	0	0%	-11%	2	29%	3.2µM*
COc1ccc(N2CCN(C(=O)c3cn(CC4CCCCC4)nn3)CC2)cc1	-21	?	?	-9	-10%	35µM*
CC(=O)Nc1ccc(C(=O)NCCCSc2ccccc2)cc1	7	·	10%	2	53%	·
NC(=O)CSc1nnc2sc3ccccc3n12	-4	5%	-7%	-8	44%	?
CCOc1ccccc1C(=O)Nc1cc(-c2nc3cccnc3s2)ccc1C	·	32µM*	?	·	4%	10µM*
CCOc1cc(CNC(=O)c2ccccc2NC(=O)c2nsc3ccccc23)ccc1OC	·	?	-15%	·	2%[57 µM]	-11%[59 µM]
COc1ccc(CC(=O)NCc2n[nH]c(=S)n2-c2ccc(Br)cc2)cc1	·	-22%	-18%[11.4 µM]	-4	-6%	?
COc1ccccc1N1C(=O)N(C(C)=O)C2C1Nc1ccccc1N2C (stereo not given)	-23	·	?	-18	-20%	7.1µM*
Cc1cccc(N2CCN(C(=O)COc3cccc4c3OC(C)(C)C4)CC2)c1C	0	13%	-13%	-6	54%	45µM*
Cc1cccc(NC(=O)c2sc3nc(-c4ccccc4)cn3c2C)n1	3	1%	-10%	6	6%	?
CC1=NOC(=O)/C1=C\c1ccc(-c2ccc(Cl)c(C(=O)O)c2)o1	-12	79µM*	79µM*	?	?	16µM*
Clc1ccccc1CO/N=C1\CCCc2nonc21	-13	120%	55%	34	133%	62%[59 µM]
CCCCCC(=O)Nc1nc(C)c(-c2csc(Nc3cc(Cl)ccc3C)n2)s1	·	?	?	-2	-11%	?
O=C(CN1CCN(S(=O)(=O)c2ccc(Br)cc2)CC1)c1ccc(O)c(O)c1	·	?	7%	-8	37%	10µM*
Cc1cc2c(=Cc3ccc(N(C)C)cc3)c3ccccc3n2[n+]1C	-66*	·	45µM*	0	32µM*	·
COc1ccc2c(Sc3ccc(Cl)cc3)c(C(=O)N3CCCCC3)[nH]c2c1	·	-30%	?	·	11%	?
COC(=O)[C@H](C)NC(=O)NCCC1=CCCCC1	0	-12%	71µM*	1	7%	8%
C[C@H](CO)N1C[C@H](C)[C@@H](CN(C)C(=O)Nc2ccc3c(c2)OCO3)Oc2ccc(NC(=O)Nc3ccc(C(F)(F)F)cc3)cc2C1=O	-10	·	?	-15	3%	·
SMILES	CtBP-E1A blk	BAZ2B block	JMJD2A Tudor	Six1-Eya2 blk	HP1b binding inh	G9a block
Cc1ccc(CN2CCSCC2)c(C)c1	·	?	-100%	-3	?	4.5µM*
Cc1ccccc1-n1nc2c(c1NC(=O)c1c(-c3ccccc3Cl)noc1C)CSC2	5	-8%	-19%	-6	6%	-3%
O=C(Cc1cccs1)NC1CC(=O)N(c2ccccc2)C1 (stereo not given)	·	2%	3%	·	19%	-6%[59 µM]
COc1cccc(-c2cc(C(=O)N3CCc4ccccc4C3)[nH]n2)c1	6	-24%	1%	11	38%	6%
CCOC(=O)c1nc(Nc2ccc(Nc3ccccc3)cc2)c2ccccc2n1	-2	16µM*	28µM*	?	?	?
CSc1ccc(C(=O)C2CCCN(C(=O)c3nn(C)c(=O)c4ccccc34)C2)cc1 (stereo not given)	-3	-14%	-33%	6	?	28µM*
N#Cc1cccc(NC(=O)COC(=O)CCc2nc3ccccc3c(=O)[nH]2)c1	1	-29%	-1%	2	45%	13µM*
O=C1CCCN2N=C(SCC(=O)Nc3ccc([N+](=O)[O-])cc3)SC2=N1	11	-6%	56µM*	0	1%	12%
O=C(CSc1nncn1-c1ccccc1F)NC1CC1	7	·	-12%	1	14%[57 µM]	·
O=P(c1ccccc1)(c1ccccc1)c1cc(S(=O)(=O)O)ccc1O	7	50µM*	40µM*	-15	35µM*	35µM*
COc1cc(OC)c(OC)cc1/C=C1\CC(C)C/C(=C\c2cc(OC)c(OC)cc2OC)C1=O (stereo not given)	-27	11µM*	20µM*	?	?	32µM*
CCc1ccccc1-n1c(-c2ccncc2)n[nH]c1=S	0	0%	10µM*	5	28%	5.6µM*
C/C(=N\NC(N)=S)c1ccccc1	-4	-19%	-16%	-3	-4%	?
O=C(COC(=O)c1ccc2c(c1)OCO2)Nc1ncc(Cl)cc1Cl	6	-4%	-10%	4	35%	-1%[59 µM]
c1ccc(-c2nc(-c3ccccn3)nc(-c3ccccn3)n2)nc1	?	-4%	-18%	?	10%	47%[59 µM]
Cc1ccc(Cn2cc(S(=O)(=O)c3cccc(Cl)c3)c(=O)c3cc(F)c(N4CCOCC4)cc32)cc1	·	-1%	-1%	·	37%	-1%[59 µM]
CCOc1ccc(NC(=O)CCS(=O)(=O)c2ccc(Br)cc2)cc1	·	35µM*!	18µM*	-24	20µM*	45µM*
O=C(OCC#CCSc1nnc(-c2cccc3ccccc23)o1)c1cccc(F)c1	·	·	40%	·	·	·
